ALDH1A1 block: ALDH1A1 (human) enzyme inhibition; P00352; Purified ALDH1A1, NADH fluorescence, propionaldehyde substrate; Potency, µM (titrated, usually from 75.3 µM), for inactives: top-dose activity, negative = inhibition, hits mostly inhibitors; 220,000 tested, 7.3% active; AID 1030;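 also: potency is read from the fitted curve at half-maximal effect; plate controls were no enzyme wells and a reference inhibitor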
Sfp inh: Sfp phosphopantetheinyl transferase inhibition. Q9F4F7. Biochemical Sfp PPTase activity, qHTS. Potency, µM, for the others: largest response in the series, negative = inhibition, hits mostly inhibitors. 310,000 tested, 3.5% active; active = well fitted curve in the direction sought with a large enough effect; inconclusive = small, poorly fitted or top-dose-only effect, or another doubt; inactive = no such curve, though single readings can be large; an effect the other way counts as inactive or inconclusive;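 also: the enzyme is Sfp with the accession as filed and its product quenches rhodamine fluorescence; potency is read from the fitted curve at half-maximal effect; 0% = enzyme reaction without inhibitor and -100% = no enzyme wells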
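With Hepes-Na pH 7.6 buffer containing 10 mM MgCl2, Sfp (15 nM) modified BHQ-2-YbbR (12.5 uM) using rhodamine-CoA (5 uM). Two reads 30 minutes apart at 525/598 nm yielded each well's rate.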
RGS12 GoLoco inh: blocks human Gai1 binding to RGS12 GoLoco peptide, red readout | Gai1:RGS12 GoLoco peptide FP, rhodamine, 10 min | Potency, µM (titrated, usually from 61.6 µM), inactives show at the top dose activity, negative = inhibition, hits mostly inhibitors | P63096 | AID 880 | 230,000 tested, 0.44% active; active = well fitted inhibition curve with a large enough effect, not every such curve was filed as active; inactive = no such curve, though single readings can be large or run the other way; also: potency is read from the fitted curve at half-maximal effect; nearly all actives have a fitted effect of over 30% in size
Target sequence (P63096 whole entry, looked up): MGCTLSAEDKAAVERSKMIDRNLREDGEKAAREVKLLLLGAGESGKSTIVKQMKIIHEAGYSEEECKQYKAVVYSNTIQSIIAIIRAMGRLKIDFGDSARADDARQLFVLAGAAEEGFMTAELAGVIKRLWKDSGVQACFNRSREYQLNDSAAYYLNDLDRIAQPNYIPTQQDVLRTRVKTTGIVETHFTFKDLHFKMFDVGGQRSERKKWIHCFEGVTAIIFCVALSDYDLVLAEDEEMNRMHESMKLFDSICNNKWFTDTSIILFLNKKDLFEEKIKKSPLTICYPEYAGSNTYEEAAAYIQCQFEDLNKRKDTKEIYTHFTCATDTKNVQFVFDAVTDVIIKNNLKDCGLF
FBPA coupling cs: coupling enzyme interference in Giardia aldolase counter-screen; 290,000 tested, 0.67% active; activity change, negative = inhibition, % at 58.2 µM, hits read low; coupling enzyme system counterscreen, AmpLite Red fluorescence; in the data active = activity change below about -30%
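Activity here indicates interference with the coupling reaction, not aldolase inhibition. Compounds at 57.5 uM final met coupling enzymes for 10 min at RT; substrate and AmpLite Red detection followed, with a 525/598 nm fluorescence read after 20 min.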
KDM4E inh: blocks human JMJD2E demethylase activity; 230,000 tested, 1.6% active; JMJD2E catalytic domain, FDH-coupled NADH fluorescence (FDH is formaldehyde dehydrogenase); B2RXH2; Potency, µM (series often up to 57.1 µM), inactives show at the top dose activity change, negative = inhibition, actives largely listed as inhibitors; AID 2147;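 also: potency is read from the fitted curve at half-maximal effect; 0% = wells with enzyme and -100% = buffer wells without enzyme; nearly all actives have a fitted effect of over 50% in size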
NPSR antag: neuropeptide S receptor (human) antagonism, cAMP | Potency, µM (series often up to 38.3 µM), inactives show at the highest dose activity change, negative = inhibition, actives largely listed as inhibitors | CHO-NPSR cells, cAMP TR-FRET, antagonist mode | Q6W5P4 | AID 1461 | 220,000 tested, 1% active; active = well fitted curve in the direction sought with a large enough effect; inconclusive = small, poorly fitted or top-dose-only effect, or another doubt; inactive = no such curve, though single readings can be large; an effect the other way counts as inactive or inconclusive; also: potency is read from the fitted curve at half-maximal effect; nearly all actives have a fitted effect of over 50% in size
Target sequence (Q6W5P4 whole entry, looked up): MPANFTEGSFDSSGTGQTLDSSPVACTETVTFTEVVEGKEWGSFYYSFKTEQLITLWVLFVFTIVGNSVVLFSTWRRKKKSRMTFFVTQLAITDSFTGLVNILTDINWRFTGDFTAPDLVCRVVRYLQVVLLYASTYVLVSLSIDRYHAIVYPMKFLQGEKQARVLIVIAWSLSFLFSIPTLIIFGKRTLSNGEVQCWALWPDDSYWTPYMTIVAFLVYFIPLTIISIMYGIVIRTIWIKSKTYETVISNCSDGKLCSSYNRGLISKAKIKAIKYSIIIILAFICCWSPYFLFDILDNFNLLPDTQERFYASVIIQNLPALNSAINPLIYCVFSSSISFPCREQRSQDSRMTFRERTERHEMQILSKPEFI
Active calls of the source: *; ? = inconclusive; nt = no result shown; [ ] = another dose, or the depositor's remark. Rows were chosen to be rich in hits. Some 8.5% of all compounds tested hit in one or more screens of this group. Unless noted, calls follow the shape of the dose curve; as a rule, active = well fitted inhibition curve with a large enough effect (not every such curve was filed as active); inconclusive = small, poorly fitted or top-dose-only effect, or another doubt; inactive = no such curve, though single readings can be large or run the other way. Unless noted, % is scaled to controls: 0 for no effect and ±100 for the full control effect.

SMILES | ALDH1A1 block | Sfp inh | RGS12 GoLoco inh | FBPA coupling cs | KDM4E inh | NPSR antag
CCc1ccc(C(=O)c2ccccc2C(=O)O)s1 | 4.3% | 26.4% | 5.1% | 4.3 | 5.8% | -6.6%[46.1 µM]
COC(=O)c1c(NC(=O)c2ccco2)sc2c1CCN(C(C)=O)C2 | nt | 7.5% | nt | nt | nt | nt
NN1C(=O)/C(=C2/Sc3ccccc3N2CCCS(=O)(=O)O)SC1=S | nt | -16.4% | nt | 2.6 | nt | nt
COc1ccccc1NC(=O)CSc1nnnn1C1CCCCC1 | nt | 9.7% | nt | 0.9 | nt | nt
COC(=O)[C@@]1(Cc2ccc(OC)cc2)[C@H]2c3cc(C(=O)N(C)C)n(Cc4ccc(C)o4)c3C[C@H]2CN1C(=O)c1ccccc1 | ? | 25.1µM* | -26.5% | -0.9 | ? | nt
Cc1ccc([N+](=O)[O-])cc1NC(=S)NC(=O)CC(C)(C)C | -14.2% | 4.2% | 3.2% | 1.6 | 17.8% | -20.2%[46.1 µM]
Cc1cc(NC(=S)NC(=O)c2ccco2)c2ccccc2n1 | ? | 28.2µM* | 3.4% | 1.7 | -2.1% | -10.4%
Cc1cc2c(=O)n(Cc3ccco3)c(SCC(=O)c3ccc(Cl)s3)nc2s1 | 15.8µM* | 17.8µM* | 53.9% | -3.7 | ? | ?
NC(=O)C1(N2CCCCC2)CCN(C(=O)CSc2nc3ccccc3s2)CC1 | 25.1µM* | 13.5% | -1.0% | 0.4 | -3.2% | -9.5%[46.1 µM]
COc1ccc(N2CCN(S(=O)(=O)c3ccc(OC)c(C(=O)N4CCOCC4)c3)CC2)cc1 | nt | -0.6% | nt | 0.3 | nt | nt
CCCC(C)C(=O)OCC(=O)Nc1ccc(Br)cc1 (stereo not given) | 11.2µM* | 15.5% | -27.7% | -5.9 | -2.9% | -0.6%
O=C(NCc1ccncc1)C(=O)N/N=C/c1ccccn1 | 10.8% | ? | 9.3% | -1.6 | -8.2% | -14.8%
Cc1[nH][nH]c(=O)c1C(c1ccccc1[N+](=O)[O-])C(C#N)C#N (stereo not given) | ? | -66.0% | -0.6% | -8.5 | -12.4% | 10.2%
Cc1cccc2c(=O)cc(C)n(CC(N)=O)c12 | nt | -9.3% | 4.5% | -13.5 | 63.3% | 9.0%
CCOc1ccc(NC(=O)CN2CCN(CC(=O)c3ccc(OC)c(OC)c3)CC2)cc1 | 7.08µM* | 8.3% | 8.1% | 1.8 | -2.0% | -11.0%[46.1 µM]
COc1cc(NS(=O)(=O)c2ccc(NC(=S)NC(=O)c3ccc(F)c(F)c3)cc2)nc(OC)n1 | nt | 4.8% | nt | nt | nt | nt
C/C(=N/OC(=O)c1ccc(Cl)cc1Cl)c1oc(C)nc1C | 15.6% | 16.6% | 14.5% | -2.6 | -2.3% | -23.4%
Cn1c(CS/C(N)=N/N=C/c2ccccc2)c(Br)c(=O)n1-c1ccccc1 | -3.9% | 44.7µM* | 6.6% | 1.0 | -8.5% | 3.9%
Cc1nn2c(NCCOCCO)c3c(nc2c1-c1ccccc1)CCCC3 | 31.6µM* | 12.1% | 5.5% | -0.7 | 2.9% | -19.2%[46.1 µM]
CCCn1c2ccccc2c2nnc(SCc3[nH]c(=O)[nH]c3C(=O)CCCCC(=O)OCC)nc21 | ? | 25.1µM* | -5.5% | 0.4 | -16.8% | 4.3%
Cc1ccc(S(=O)(=O)Cc2ccc(C(=O)NCc3ccc4c(c3)OCO4)o2)cc1 | 10µM* | -6.5% | 44.8% | 6.2 | -0.4% | 0.3%[46.1 µM]
CCOC(=O)c1c(C)[nH]c(C(=O)OCC(=O)c2c(N)n(C)c(=O)n(C)c2=O)c1C | 8.3% | 3.2% | 3.0% | 2.3 | 3.3% | 9.6%
C=C(C)C1Cc2nc(N)nc(C)c2C1 (stereo not given) | ? | 21.5% | 14.2% | 3.0 | ? | -8.7%[46.1 µM]
COc1ccc(NC(=O)c2cccc(S(=O)(=O)N3CCc4ccccc43)c2)cn1 | 3.16µM* | 3.1% | 29.6% | -7.6 | -14.1% | -25.4%
O=C(c1ccc(-c2ccccc2)cc1)N1CCN(c2ccccn2)CC1 | ? | -7.2% | 2.6% | -0.5 | -10.7% | -16.5%
SMILES | ALDH1A1 block | Sfp inh | RGS12 GoLoco inh | FBPA coupling cs | KDM4E inh | NPSR antag
COc1ccc(-c2cc(C(F)(F)F)n3ncc(C(=O)NCC4CCCO4)c3n2)cc1 (stereo not given) | -3.4% | 12.2% | 5.9% | 2.9 | ? | -10.9%[46.1 µM]
O=C(O)C12C[C@H]3C[C@@H](C1)CC(n1ncc(N4CCN(c5ccccc5)CC4)c(Cl)c1=O)(C3)C2 | 1.26µM* | 13.3% | 7.3% | 5.9 | 0.5% | 10.4%
COc1ccc(N2CCN(C3CCCN(C(=O)CSC)C3)CC2)cc1 (stereo not given) | nt | -5.8% | nt | 1.6 | nt | nt
CCN(CC)C(=O)CN1C(=O)c2cccc3cccc1c23 | nt | 21.6% | nt | 0.3 | nt | nt
O=[N+]([O-])c1ccc(COc2cccc(CNc3ccc(F)cc3)c2)cc1 | 14.1µM* | -0.9% | 0.2% | -8.7 | -3.5% | -18.2%[46.1 µM]
Cc1ccc(/C=N/NC(=O)CNC(=O)c2cccs2)cc1 | nt | 9.4% | nt | nt | nt | nt
CN(C)c1ccc(/C=C/c2cc[n+](C)cc2)cc1 | 14.1µM* | 2.7% | 315.2% | -2.0 | 0.4% | ?
NC(=O)c1ccc(NC(=O)CN2CCN(c3ccc(Cl)cc3)CC2)cc1 | 22.4µM* | 26.0% | 4.7% | 2.5 | 24.3% | 13.1%
COC(=O)C(Cc1ccccc1)NC(=O)c1cccc(S(=O)(=O)N(C)C)c1 (stereo not given) | ? | 7.2% | 12.6% | 3.0 | -3.2% | -0.9%
O=C1OC(c2ccc(F)cc2)=N/C1=C\C=C/c1ccccc1 | nt | -7.6% | nt | 1.7 | nt | nt
CC1=NOC(=O)/C1=C/c1ccc(O)c(Cl)c1 | nt | -34.7% | nt | 1.4 | nt | nt
CC(=O)C1=C(O)C(=O)N(c2ccccn2)C1c1ccc(C)cc1 (stereo not given) | nt | -2.9% | nt | 1.7 | nt | nt
CCOC(=O)C1(CC2CCCCO2)CCN(S(=O)(=O)c2ccc(OC)cc2)CC1 (stereo not given) | -8.6% | 3.4% | -3.5% | 2.9 | -0.6% | 26.1%
O=C(COc1cccnc1[N+](=O)[O-])c1ccc(Cl)s1 | 0.708µM* | 2µM* | 73.1% | -29.7 | 14.1µM* | 17.2%
CCCn1c(N)c(N(CCOC)C(=O)c2cc(-c3ccco3)nc3ccccc23)c(=O)[nH]c1=O | nt | 44.7µM* | nt | nt | nt | nt
O=C(Nc1ccc(Cl)cc1)OCc1cc(-c2ccccc2Cl)on1 | 3.98µM* | -19.4% | 4.5% | -0.5 | 1.0% | -24.6%[46.1 µM]
CC(=O)c1cccc(S(=O)(=O)NCC(c2ccco2)N2CCCCC2)c1 (stereo not given) | 11.2µM* | -22.5% | 27.1% | 3.5 | -2.4% | -14.9%[46.1 µM]
O=C(OCC(=O)c1c[nH]c2ccccc12)c1ccc([N+](=O)[O-])s1 | 0.708µM* | 2.3% | 12.6% | 0.3 | -4.2% | -14.1%
CCOc1ccc(N(CC(=O)N2CCc3ccccc32)S(=O)(=O)c2c(C)noc2C)cc1 | -1.9% | 28.5% | -2.9% | -3.5 | 1.8% | -19.4%[46.1 µM]
C[C@@H]1NC(=O)N(CCCn2ccnc2)C1=O | nt | 15.4% | nt | -0.1 | nt | nt
CC1=Nn2c(nnc2-c2ccco2)SC1 | 17.8µM* | 56.2µM* | -25.9% | -2.2 | 1.7% | ?
CN(C)c1ncc2nc(-c3ccc(Cl)cc3)c(=O)n(Cc3ccc(F)cc3)c2n1 | ? | -2.4% | 4.2% | -0.2 | nt | nt
